Source: PubChem (several laboratories)
PKA-R1A activ – activators of PKA-R1A complex. P00514+P68181. PKA-R1A dissociation, Cy5-IP20 fluorescence polarization; scaled: DMSO 0%, 113 µM cGMP 100%. activation, % at 11.4 µM. 340,000 tested, 0.083% active. AID 504707;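 active = percent activation above the mean of all tested compounds plus 3 SD, cut at about 19% in these data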;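 note: higher means more PKAc released from R1A so a rise in polarization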
PKA-R2B act – PKA-R2B complex activation. activation, % at 11.4 µM. P22694+P31323. AID 504700. PKA-R2B holoenzyme dissociation, Cy5-IP20 fluorescence polarization; R2B truncated from residue 108, S112A mutant; 0% DMSO only, 100% 113 µM cGMP. 340,000 tested, 0.079% active;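 active = activation above a cutoff set at the mean over all compounds plus 3 SD, cut at about 18% in these data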;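 note: higher means more holoenzyme dissociation and a rise in polarization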
Rpn11 inh – Rpn11 (human) deubiquitinase inhibition; O00487; human 26S proteasome, Ub4-pepOG fluorescence polarization; 20S core pre-blocked with epoxomicin; calls only at 20 µM; 360,000 tested, 0.59% active; AID 588493;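 active = inhibition at 20 µM, scaled to each plate's controls, above about 33%, limit read from the data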
Neddyl block – cullin neddylation inhibition; P61081+Q13564; TR-FRET cullin neddylation, biochemical; inhibition, % at 25 µM; 360,000 tested, 0.58% active; AID 651699; in the data active = inhibition above about 36%
Active calls of the source: *; i = inactive; x = not tested or not shown; + = active, no number. Rows were chosen to be rich in hits. Some 1.3% of all compounds tested hit in one or more screens of this group.

SMILES	PKA-R1A activ	PKA-R2B act	Rpn11 inh	Neddyl block
COc1ccccc1CNC(=O)CCc1c(C)nc2cc(-c3ccccc3OC)nn2c1C	-3	-6	i	x
COC(=O)c1sc(-c2ccc(Cl)cc2)cc1NC(=O)c1ccccc1C(=O)O	-1	-11	i	-11
CCCN(CCC)CC(O)Cn1cc(/C=C/C(=O)c2cccs2)c2ccccc21 (stereo not drawn)	7	-8	x	3
Cc1ccc2nc(CSc3nc(C)cc(C)c3C#N)[nH]c2c1	3	12	i	48*
Nc1ccc(O)cc1C(=O)OCC(=O)c1ccc(C2CCCCC2)cc1	7	2	i	40*
c1ccc2c(c1)ccc1nnc(-c3ccc4c(c3)OCO4)n12	-14	0	i	46*
Cc1cccc2cc(/C=C3\N=C(c4ccccc4)OC3=O)c(N3CCOCC3)nc12	-2	4	+	-68
Cc1ccc(C)c(C(C)NC(=O)c2ccc(Br)o2)c1 (stereo not drawn)	-2	-9	i	-1
CC1(NC(=O)Nc2cc([N+](=O)[O-])ccc2O)CCS(=O)(=O)C1 (stereo not drawn)	0	6	i	-90
COc1ccc(S(=O)(=O)N2CCN(C(=O)c3cc(C)nc4ccccc34)CC2)cc1OC	8	-6	i	-13
Cc1cc(Nc2cccc(Cl)c2)nc(NCc2ccccc2)n1	2	-15	i	45*
CCOC(=O)C1CC(=O)c2cc(OC)c(OC)cc2C1 (stereo not drawn)	-5	-1	i	42*
CCCN(CCC)CCCNC(=O)c1cc2cc3ccc(OC)cc3nc2o1	-3	-9	i	36
CC12CCC(C(=O)N/N=C/c3ccc(O)cc3)(OC1=O)C2(C)C (stereo not drawn)	-8	-1	i	-6
Cc1ccc(CN2CCC(C(=O)Nc3ccc(Oc4cccnc4)cc3)CC2)cc1	13	-5	i	2
CCOc1ccc(N2C(=O)CS/C2=C(\C(Cl)=C(Cl)Cl)[N+](=O)[O-])cc1	9	10	+	-11
CC1=C(C(=O)N(C(C)C)C(C)C)CC(CC(=O)NCc2cccs2)C(=O)N1CCC1=CCCCC1 (stereo not drawn)	x	x	i	-3
c1ccc(CC2CCN(C3=Nc4cccc5cccc3c45)CC2)cc1	-3	-4	+	17
CC1Cc2c([nH]c3ccccc23)C(=O)N1 (stereo not drawn)	4	-3	i	50*
CC(=O)OC[C@]12CC[C@H]3[C@@](C)(CC[C@H]4C(C)(C)CCC[C@]34C)[C@@H]1CC(C1=CC(=O)OC1O)O2 (stereo partly drawn)	x	x	+	-2
COc1ccc(C2C(C#N)=C(C)NC3=C2C(=O)CC(C)(C)C3)cc1 (stereo not drawn)	0	-2	i	42*
CCN(CC(=O)Nc1c(F)cccc1F)C(=O)/C=C/c1ccc(Br)s1	-1	-4	i	-4
CN(C1CCCCC1)S(=O)(=O)c1ccc(S(=O)(=O)N(CC(=O)Nc2ccccc2)C2CC2)cc1	1	-10	i	7
COC(=O)CCCn1cc(CN2CC(N(C)C)CS2(=O)=O)nn1 (stereo not drawn)	x	x	x	-1
COc1cccc(N2CCN(C(=O)c3cccn4c(=O)c5c(C)c(C)sc5nc34)CC2)c1	-5	-2	i	38*
SMILES	PKA-R1A activ	PKA-R2B act	Rpn11 inh	Neddyl block
CCSc1nnc(NC(=O)CSc2sc3c(O)cc(=O)[nH]c3c2C#N)s1	-7	-6	+	-3
CN(C)c1ccc(/C=C(\Cl)c2nc3ccccc3s2)cc1	-12	1	x	14
S=C(Nc1ccc2nc(-c3ccccn3)c(-c3ccccn3)nc2c1)N1CCCCC1	0	-8	i	42*
Cc1oc2ccc(OCc3cccc(Cl)c3)cc2c1C(=O)O	0	1	i	0
CCOC(=O)C(C)Sc1nc(-c2ccco2)cc(C(F)(F)F)c1C#N (stereo not drawn)	-9	-5	i	41*
CCC(CC)CN1CCN=C1Nc1ccccc1	1	6	i	1
O=Cc1ccc(-c2nc3ccccc3s2)o1	-1	-1	i	36
COc1ccc(Cn2c(O)c(/C=N/NC(=O)c3cccnc3)c3ccccc3c2=O)cc1	-2	-16	x	43*
COCC1CCN(C(=O)CCc2nnc(C3(c4ccc(Cl)cc4)CCC3)o2)CC1	6	-11	i	5
CCOc1ccc(C2/C(=C(\O)c3cccc(OC)c3)C(=O)C(=O)N2c2ccccn2)cc1OC (stereo not drawn)	2	3	i	-27
Cc1cc(Nc2ccccc2C(=O)O)n2ncnc2n1	3	-1	i	40*
